Several values for one entry are separate records, joined by “and”; a condition that tells them apart may be missing. Identical values can stand only once. Inconclusive results are not listed. Activity calls are given as the source filed them.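 Rule for the calls, unless noted: active = normalized viability below 100% at a tested concentration; inactive = the rest.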
Assays:
[1] = liver-stage malaria parasite growth inhibition, primary screen, cell-based, HepG2, luciferase luminescence, HepG2 viability (AID 624349; in the data active = parasite load remaining mostly below about 12%, no sharp cut-off; inactive = mostly above about 10%;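 note: 100% = mean of DMSO negative control wells on the same plate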); conditions: P. berghei liver stage in HepG2, luciferase luminescence, concentration not given here; parasite load remaining: stronger effect = lower value; viability: measured here: HepG2 viability without parasites
[2] = stimulators of nuclear beta-catenin in C2C12, primary screen, imaging, WNT3A-conditioned medium, mouse C2C12, NPC library (AID 1117326; in the data active = nuclear beta-catenin stimulation mostly above about 4.2%, no sharp cut-off; inactive = mostly below about 10%); conditions: stronger effect = higher value
[3] = stimulators of insulin release from INS-1E, primary screen, cell-based, 5 mM glucose, NPC library (AID 1117329;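 active = compound raises insulin release from rat beta cells at 5 mM glucose, no numeric limit stated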); conditions: rat INS-1E insulin secretion, at 10 µM, stronger effect = higher value
[4] = growth inhibition of GSK3B-pretreated HCT116 cells – cell-based, CellTiter-Glo, 0.2 to 20 µM (AID 1117336;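 active = compounds lowering colon cancer cell viability after pretreatment blocking the GSK3B kinase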); conditions: HCT116 viability after GSK3B inhibitor, at 20 µM, stronger effect = higher value
[5] = inhibition of endothelial tube formation, primary screen, imaging, VEGF stimulated, CD31 staining, tube area, NPC library (AID 1117340;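 active = compound that reduces growth-factor-driven endothelial tube area in a mixed cell culture, no cutoff stated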); conditions: VEGF-stimulated ADSC/ECFC co-culture, at 10 µM, stronger effect = higher value
[6] = glucagon-like peptide 1 release enhancers, primary assay, NCI-H716 cell line, NPC library (AID 1117341;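 active = compound raises GLP1 secretion from the human gut endocrine cells, with no numeric limit stated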); conditions: NCI-H716 cells, at 10 µM, stronger effect = higher value
[7] = HCT116 colon cancer cell growth inhibition, primary screen, CellTiter-Glo luminescence, NPC library (AID 1117342;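 active = compounds that lower survival of HCT116 colon cancer cells in the luminescence readout, no numeric limit stated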); conditions: at 20 µM (top of the series)
[8] = CellTiter-Glo luminescent readout of SW480 viability loss, NPC library primary (AID 1117343;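 active = compounds that lower viability of the colon cancer cells in the luminescence readout, with no numeric limit stated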); conditions: CellTiter-Glo luminescence; at 20 µM (top of the series) unless noted
[9] = decreased DLD-1 cellular survival, CellTiter-Glo luminescent readout, NPC compound collection, primary HTS (AID 1117346;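 active = compounds that lower survival of DLD-1 colon cancer cells in the luminescence readout, no cutoff given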); conditions: DLD-1 viability, CellTiter-Glo luminescence; at 20 µM (top of the series)
[10] = tested on: Aerobactin synthetase IucA (Klebsiella pneumoniae); assay: IucA aerobactin synthetase inhibitors, biochemical, Tocris library, absorbance (AID 1345561; call rule not given here;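 note: 100% = enzyme without compound and 0% = no enzyme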); conditions: purified IucA enzyme assay, absorbance (OD) read-out; stronger effect = lower value;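 tested at 8 µM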
[11] = survival rescue of mitochondrial mutant cells in low glucose, primary screen, MELAS cybrids, Rieske KO mouse fibroblasts, CellTiter-Glo (AID 1508586;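 active = mean z-score across replicates of 1.96 or higher in either the MELAS or the Rieske mutant cell line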;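 note: z relative to plate mean and SD of compound and empty wells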)
[12] = viability rescue of complex I mutant cybrids, primary screen, cell-based, galactose medium, ATP luminescence (AID 1645843;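 active = z-score of at least 1.8 in each of two replicates, scored against plate mean and spread of sample wells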;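 note: positive z means more ATP and so rescue of galactose-driven cybrid death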); conditions: complex I mutant cybrid cells, 72 h, stronger effect = higher value
[13] = sensitizers of A549 cells to miR-34 induction, primary screen, imaging, A549 dox-inducible miR-34, nuclei and caspase counts (AID 1347080;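 active = compounds whose cell count with miR-34 switched on is under 0.7 times the count with it off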); conditions: A549 miR-34 inducible, Hoechst nuclei count, 48 h
[14] = growth inhibition of DIPG glioma cells, dose response, cell-based, SU-DIPG-XVII, MIPE5.0, CellTiter-Glo, qHTS (AID 1347060; cut-off not given, nearly all actives have AC50 up to about 26 µM;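 for AC50: cells exposed to compound for 48 hours before viability readout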); conditions: SU-DIPG-XVII viability, CellTiter-Glo ATP luminescence
[15] = growth inhibition of DIPG glioma cells, dose response, cell-based, SU-DIPG-XIII, MIPE4.0, CellTiter-Glo, qHTS (AID 1347061; cut-off not given, nearly all actives have AC50 up to about 37 µM;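 note: cells exposed to compound for 48 hours before readout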); conditions: SU-DIPG-XIII viability, CellTiter-Glo ATP luminescence
[16] = SU-DIPG-VI glioma cell viability, MIPE4.0 library, CellTiter-Glo luminescence, qHTS (AID 1347066; cut-off not given, nearly all actives have AC50 up to about 30 µM;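 note: cells exposed to compound for 48 hours before readout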); conditions: CellTiter-Glo ATP luminescence
[17] = SU-DIPG-XXV glioma cell viability, MIPE5.0 library, qHTS (AID 1347068; cut-off not given, nearly all actives have IC50 up to about 30 µM;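 for IC50: cells exposed to compound for 48 hours before viability readout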)
[18] = ovarian cancer cell viability with rucaparib, profiling panel, oncology-focused library, rucaparib conditional (AID 1508598); conditions: patient-derived ovarian cancer cells, CellTiter-Glo viability, 144 h, stronger effect = lower value
[19] = MELAS cybrid survival, CellTiter-Glo 48 h, stronger effect = higher value
[20] = Rieske KO mouse fibroblast survival, CellTiter-Glo 72 h
[21] = stronger effect = lower value, cell number ratio, induced over uninduced
[22] = measured here: relative caspase fold change +Dox/-Dox
[23] = measured here: total cells with miR-34 induction, stronger effect = lower value
[24] = measured here: total cells without miR-34 induction

CNCCC(Oc1ccccc1OC)c1ccccc1 (stereo not drawn)
-0.0039 and 1.57: z-score [11, 20]
inactive: parasite load remaining [1] 99.2% and 34.1% | nuclear beta-catenin stimulation ([2]; at 10 µM) -0.2% | insulin secretion stimulation [3] 8% | viability decrease [4] -108% | tube area decrease [5] 0.4% | GLP1 secretion stimulation [6] 1.3% | inhibition of viability [7] 1.93% | viability decrease (inhibition) [8] 16.6% | viability decrease (inhibition) [9] -38.2% | remaining activity [10] 107% | z-score [11, 19] -0.579 and 0.865 | z-score [12] -0.245 and -0.495 and 0.12
99.6% and 98.5%: viability [1]
0.5%: nuclear beta-catenin stimulation ([2]; stimulation, at 2 µM)

CN1CCC(Nc2ncc3ncnc(Nc4ccc(F)c(Cl)c4)c3n2)CC1
inactive: nuclear beta-catenin stimulation ([2]; at 10 µM) 11.6% | insulin secretion stimulation [3] 5.85% | tube area decrease [5] -4.5% | GLP1 secretion stimulation [6] 6.3% | remaining activity [10] 123% | fold change [13, 21] 1.35 | z-score [12] -0.455
0.1%: nuclear beta-catenin stimulation ([2]; stimulation, at 2 µM)
active: viability decrease [4] 57.4% | inhibition of viability [7] 73.7% | viability decrease (inhibition) [8] 97.8% | viability decrease (inhibition) [9] 78.2%
0.869: fold change [13, 22]
2330: cell count [13, 24]
3140: cell count [13, 23]

CC[N+](CC)(CCNC(=O)C(=O)NCC[N+](CC)(CC)Cc1ccccc1Cl)Cc1ccccc1Cl
1.05: fold change [13, 22]
9570: cell count [13, 24]
3.3%: nuclear beta-catenin stimulation ([2]; stimulation, at 2 µM)
inactive: nuclear beta-catenin stimulation ([2]; at 10 µM) 0.3% | insulin secretion stimulation [3] 0.9% | viability decrease [4] -14.5% | tube area decrease [5] -8.9% | GLP1 secretion stimulation [6] 2.4% | inhibition of viability [7] 2.83% | viability decrease (inhibition) [8] 6.4% | viability decrease (inhibition) [9] -9.9% | remaining activity [10] 122% | fold change [13, 21] 0.939 | z-score [12] 0.25
8990: cell count [13, 23]

O=C(NOCC1CC1)c1ccc(F)c(F)c1Nc1ccc(I)cc1Cl
2940: cell count [13, 24]
1.7%: nuclear beta-catenin stimulation ([2]; stimulation, at 2 µM)
0.574: fold change [13, 22]
3240: cell count [13, 23]
inactive: nuclear beta-catenin stimulation ([2]; at 10 µM) 1.5% | insulin secretion stimulation [3] -0.4% | viability decrease [4] 43.3% | GLP1 secretion stimulation [6] 9.6% | fold change [13, 21] 1.1 | z-score [11, 19] -0.582 | viability ([18]; at 0.000305 µM, OCI-C5x cells, with rucaparib 10 µM, 100% = cells with rucaparib alone) 116% | viability ([18]; at 0.000305 µM, OCI-C5x cells, without rucaparib) 119% | viability ([18]; at 0.000305 µM, OCI-P5x cells, with rucaparib 20 µM, 100% = cells with rucaparib alone) 142% | viability ([18]; at 0.000305 µM, OCI-P5x cells, without rucaparib) 100% | viability ([18]; at 0.00122 µM, OCI-C5x cells, with rucaparib 10 µM, 100% = cells with rucaparib alone) 112% | viability ([18]; at 0.00122 µM, OCI-C5x cells, without rucaparib) 120% | viability ([18]; at 0.00122 µM, OCI-P5x cells, with rucaparib 20 µM, 100% = cells with rucaparib alone) 135% | viability ([18]; at 0.00122 µM, OCI-P5x cells, without rucaparib) 109% | viability ([18]; at 0.00488 µM, OCI-C5x cells, with rucaparib 10 µM, 100% = cells with rucaparib alone) 123% | viability ([18]; at 0.00488 µM, OCI-C5x cells, without rucaparib) 118% | viability ([18]; at 0.00488 µM, OCI-P5x cells, with rucaparib 20 µM, 100% = cells with rucaparib alone) 126% | viability ([18]; at 0.0195 µM, OCI-C5x cells, with rucaparib 10 µM, 100% = cells with rucaparib alone) 115% | viability ([18]; at 0.0195 µM, OCI-C5x cells, without rucaparib) 127% | viability ([18]; at 0.0195 µM, OCI-P5x cells, with rucaparib 20 µM, 100% = cells with rucaparib alone) 122% | viability ([18]; at 0.0195 µM, OCI-P5x cells, without rucaparib) 107% | viability ([18]; at 0.0781 µM, OCI-C5x cells, with rucaparib 10 µM, 100% = cells with rucaparib alone) 121% | viability ([18]; at 0.0781 µM, OCI-C5x cells, without rucaparib) 111% | viability ([18]; at 0.0781 µM, OCI-P5x cells, with rucaparib 20 µM, 100% = cells with rucaparib alone) 124% | viability ([18]; at 0.0781 µM, OCI-P5x cells, without rucaparib) 110% | viability ([18]; at 0.313 µM, OCI-C5x cells, with rucaparib 10 µM, 100% = cells with rucaparib alone) 121% | viability ([18]; at 0.313 µM, OCI-C5x cells, without rucaparib) 119% | viability ([18]; at 0.313 µM, OCI-P5x cells, with rucaparib 20 µM, 100% = cells with rucaparib alone) 106% | viability ([18]; at 1.25 µM, OCI-C5x cells, with rucaparib 10 µM, 100% = cells with rucaparib alone) 104% | viability ([18]; at 1.25 µM, OCI-C5x cells, without rucaparib) 117% | viability ([18]; at 5 µM, OCI-C5x cells, without rucaparib) 116%
0.299: z-score [11, 20]
active: tube area decrease [5] 104% | inhibition of viability [7] 87.4% | viability decrease (inhibition) [8] 133% | viability decrease (inhibition) [9] 92.4% | AC50 [14] 2.35 µM | AC50 [15] 11.8 µM | AC50 [16] 10.5 µM | IC50 [17] 13.2 µM | viability ([18]; at 0.00488 µM, OCI-P5x cells, without rucaparib) 97.9% | viability ([18]; at 0.313 µM, OCI-P5x cells, without rucaparib) 92.7% | viability ([18]; at 1.25 µM, OCI-P5x cells, with rucaparib 20 µM, 100% = cells with rucaparib alone) 87.2% | viability ([18]; at 1.25 µM, OCI-P5x cells, without rucaparib) 90.5% | viability ([18]; at 5 µM, OCI-C5x cells, with rucaparib 10 µM, 100% = cells with rucaparib alone) 87.6% | viability ([18]; at 5 µM, OCI-P5x cells, with rucaparib 20 µM, 100% = cells with rucaparib alone) 61% | viability ([18]; at 5 µM, OCI-P5x cells, without rucaparib) 63.3%

C[C@H]1C[C@H]2[C@@H]3CCC4=CC(=O)C=C[C@]4(C)[C@H]3C(=O)C[C@]2(C)[C@@]1(O)C(=O)CO
1.2%: nuclear beta-catenin stimulation ([2]; stimulation, at 2 µM)
inactive: nuclear beta-catenin stimulation ([2]; at 10 µM) 0.1% | insulin secretion stimulation [3] 1.5% | viability decrease [4] 19% | tube area decrease [5] -11% | GLP1 secretion stimulation [6] 0.7% | inhibition of viability [7] -1.9% | viability decrease (inhibition) [8] 0.2% | viability decrease (inhibition) [9] 5.4% | outcome [14] | outcome [15] | outcome [16] | outcome [17]

O=C(O)C(=O)Nc1cccc(-c2nn[nH]n2)c1
1.9%: nuclear beta-catenin stimulation ([2]; stimulation, at 2 µM)
inactive: nuclear beta-catenin stimulation ([2]; at 10 µM) 1.3% | insulin secretion stimulation [3] 4% | viability decrease [4] 19.5% | tube area decrease [5] 0.4% | GLP1 secretion stimulation [6] -3.2% | inhibition of viability [7] -2.9% | viability decrease (inhibition) [8] 32.2% | viability decrease (inhibition) [9] 9.1% | outcome [14] | outcome [15] | outcome [16] | outcome [17]

NS(=O)(=O)c1cc(Cl)c(Cl)c(S(N)(=O)=O)c1
0.943 and -0.845: z-score [11, 20]
8460 and 8780: cell count [13, 23]
9640 and 9360: cell count [13, 24]
0.4%: nuclear beta-catenin stimulation ([2]; stimulation, at 2 µM)
1.4 and 0.793: fold change [13, 22]
104%: viability [1]
inactive: parasite load remaining [1] 89.1% | nuclear beta-catenin stimulation ([2]; at 10 µM) -1.4% | insulin secretion stimulation [3] 3.3% | viability decrease [4] 1% | tube area decrease [5] -7.2% | GLP1 secretion stimulation [6] 0.3% | inhibition of viability [7] 6.4% | viability decrease (inhibition) [8] 6.1% | viability decrease (inhibition) [9] -8.2% | outcome [15] | outcome [16] | outcome [17] | fold change [13, 21] 0.878 and 0.937 | z-score [11, 19] -0.199 and -0.0719
active: AC50 [14] 26.3 µM

O=C(O)Cc1ccc(OCCNC[C@H](O)c2ccccc2)cc1
8910: cell count [13, 23]
-5%: nuclear beta-catenin stimulation ([2]; stimulation, at 2 µM)
inactive: nuclear beta-catenin stimulation ([2]; at 10 µM) 23.3% | insulin secretion stimulation [3] 0.6% | viability decrease [4] -5.3% | tube area decrease [5] -9.4% | GLP1 secretion stimulation [6] -0.5% | inhibition of viability [7] -1.1% | viability decrease (inhibition) [8] 8.4% | viability decrease (inhibition) [9] 19.5% | remaining activity [10] 103% | fold change [13, 21] 0.89 | z-score [12] 0.015
10000: cell count [13, 24]
2.1: fold change [13, 22]

Reference: PubChem BioAssay
